# Several values for one entry are separate records, joined by “and”; a condition that tells them apart may be missing. Identical values can stand only once. Inconclusive results are not listed. Where a call stands in place of a potency, no number is given. Some structures have more than one record in an assay (separate samples or runs), and their calls can disagree. Activity calls are given as the source filed them. Unless noted, calls follow the shape of the full dose curve.
# Key:
# [1] = Validation screen for inhibitors of Lassa infection (AID 463096); also: potency is read from the fitted curve at half-maximal effect
# [2] = target: M-phase phosphoprotein 8 (Homo sapiens) (UniProt Q99549); assay: qHTS Validation Assay for Inhibitors for MPP8 Chromodomain Interactions with Methylated Histone Tails (AID 488949; active = well fitted curve in the direction sought with a large enough effect; an effect the other way counts as inactive or inconclusive; also: nearly all actives have a fitted effect of over 55% in size; also: potency is read from the fitted curve at half-maximal effect;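 as to activity change, negative = inhibition: AlphaScreen signal from MPP8 chromodomain bound to biotinylated H3K9me3 peptide; top concentration of the series differs between compounds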)
# Chain of M-phase phosphoprotein 8 (Homo sapiens) (Q99549 whole entry, looked up): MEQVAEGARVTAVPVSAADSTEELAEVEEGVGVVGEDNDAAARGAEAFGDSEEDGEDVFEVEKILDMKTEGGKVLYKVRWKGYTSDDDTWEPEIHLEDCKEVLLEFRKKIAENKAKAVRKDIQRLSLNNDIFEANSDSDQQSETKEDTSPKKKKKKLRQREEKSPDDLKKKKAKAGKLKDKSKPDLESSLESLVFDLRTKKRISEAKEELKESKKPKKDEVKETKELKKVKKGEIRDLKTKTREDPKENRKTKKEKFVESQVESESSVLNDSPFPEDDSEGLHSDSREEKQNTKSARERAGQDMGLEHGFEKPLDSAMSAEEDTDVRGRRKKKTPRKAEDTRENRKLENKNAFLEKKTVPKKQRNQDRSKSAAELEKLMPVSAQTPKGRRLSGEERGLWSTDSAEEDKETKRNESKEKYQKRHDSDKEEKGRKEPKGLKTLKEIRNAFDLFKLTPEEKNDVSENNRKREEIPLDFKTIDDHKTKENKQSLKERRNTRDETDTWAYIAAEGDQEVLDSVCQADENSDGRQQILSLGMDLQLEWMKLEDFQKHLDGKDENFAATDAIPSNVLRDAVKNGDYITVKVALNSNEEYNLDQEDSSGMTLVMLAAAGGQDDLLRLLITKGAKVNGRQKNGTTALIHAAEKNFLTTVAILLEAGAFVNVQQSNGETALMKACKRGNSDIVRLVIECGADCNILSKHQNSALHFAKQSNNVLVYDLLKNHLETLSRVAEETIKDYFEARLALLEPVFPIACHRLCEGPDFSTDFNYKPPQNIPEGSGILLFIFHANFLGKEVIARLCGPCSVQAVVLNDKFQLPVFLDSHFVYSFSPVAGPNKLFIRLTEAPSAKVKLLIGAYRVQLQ
# Procedure, shortened: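 MPP8 (50 nM) was preincubated with biotinylated H3(1-18)K9me3 peptide (50 nM) in PBS pH 7.4, 0.01% Tween-20 for 30 min at room temperature, then with compounds for 30 min; binding was detected by AlphaScreen.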
# [3] = Inducers of the Endoplasmic Reticulum Stress Response (ERSR) in human glioma: Validation (AID 504836; active = well fitted curve in the direction sought with a large enough effect; an effect the other way counts as inactive or inconclusive)
# Procedure, shortened: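 Stably transfected U87-MG human glioma cells carrying a GRP78-based luminescent sensor were seeded at 1000 cells/well, pin-dosed with compounds and incubated 16 h. Luciferase reagent was then added, and end-point luminescence was read after 10 min at room temperature.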
# [4] = qHTS for Inhibitors of the Functional Ribonucleoprotein Complex (vRNP) of Lassa (LASV) Arenavirus: LASV Primary Screen - GLuc reporter signal (AID 1347082; calls by dose curve; tested in HEK293 reporter line; also: nearly all actives have a fitted effect of over 60% in size)
# [5] = qHTS for Inhibitors of the Functional Ribonucleoprotein Complex (vRNP) of Lassa (LASV) Arenavirus: Viability assay - alamar blue signal for LASV Primary Screen (AID 1347083; calls by dose curve; tested in HEK293 reporter line; also: nearly all actives have a fitted effect of over 80% in size)
# [6] = qHTS for Inhibitors of the Functional Ribonucleoprotein Complex (vRNP) of Lymphocytic Choriomeningitis Arenaviruses (LCMV): Viability assay - alamar blue signal for LCMV Primary Screen (AID 1347085; calls by dose curve; tested in HEK293 reporter line; also: nearly all actives have a fitted effect of over 80% in size)
# [7] = target: Nucleoprotein (Lymphocytic choriomeningitis virus (strain Armstrong)) (UniProt P09992); assay: qHTS for Inhibitors of the Functional Ribonucleoprotein Complex (vRNP) of Lymphocytic Choriomeningitis Arenaviruses (LCMV): LCMV Primary Screen - GLuc reporter signal (AID 1347086); also: nearly all actives have a fitted effect of over 70% in size
# Chain of Nucleoprotein (Lymphocytic choriomeningitis virus (strain Armstrong)) (P09992 whole entry, looked up): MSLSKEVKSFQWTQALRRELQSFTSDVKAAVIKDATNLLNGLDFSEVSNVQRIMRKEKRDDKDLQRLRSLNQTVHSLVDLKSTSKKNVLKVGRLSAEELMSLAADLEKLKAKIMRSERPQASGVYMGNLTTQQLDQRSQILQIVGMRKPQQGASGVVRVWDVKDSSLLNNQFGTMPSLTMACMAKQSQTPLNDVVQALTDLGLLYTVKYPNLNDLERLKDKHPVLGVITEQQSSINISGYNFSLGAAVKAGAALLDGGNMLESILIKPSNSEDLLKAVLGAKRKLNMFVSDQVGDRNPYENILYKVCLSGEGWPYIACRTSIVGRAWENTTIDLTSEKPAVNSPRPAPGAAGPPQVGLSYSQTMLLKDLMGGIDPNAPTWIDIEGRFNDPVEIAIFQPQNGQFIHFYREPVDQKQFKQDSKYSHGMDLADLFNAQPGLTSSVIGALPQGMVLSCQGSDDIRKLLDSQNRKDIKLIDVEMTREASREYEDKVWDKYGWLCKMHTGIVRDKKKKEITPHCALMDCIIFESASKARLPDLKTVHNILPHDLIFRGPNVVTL
# [8] = target: Cytochrome P450 3A4 (Homo sapiens) (UniProt P08684); assay: qHTS Assay for Activators of Cytochrome P450 3A4 (AID 885; active = well fitted curve in the direction sought with a large enough effect; an effect the other way counts as inactive or inconclusive; also: nearly all actives have a fitted effect of over 65% in size)
# Chain of Cytochrome P450 3A4 (Homo sapiens) (P08684 whole entry, looked up): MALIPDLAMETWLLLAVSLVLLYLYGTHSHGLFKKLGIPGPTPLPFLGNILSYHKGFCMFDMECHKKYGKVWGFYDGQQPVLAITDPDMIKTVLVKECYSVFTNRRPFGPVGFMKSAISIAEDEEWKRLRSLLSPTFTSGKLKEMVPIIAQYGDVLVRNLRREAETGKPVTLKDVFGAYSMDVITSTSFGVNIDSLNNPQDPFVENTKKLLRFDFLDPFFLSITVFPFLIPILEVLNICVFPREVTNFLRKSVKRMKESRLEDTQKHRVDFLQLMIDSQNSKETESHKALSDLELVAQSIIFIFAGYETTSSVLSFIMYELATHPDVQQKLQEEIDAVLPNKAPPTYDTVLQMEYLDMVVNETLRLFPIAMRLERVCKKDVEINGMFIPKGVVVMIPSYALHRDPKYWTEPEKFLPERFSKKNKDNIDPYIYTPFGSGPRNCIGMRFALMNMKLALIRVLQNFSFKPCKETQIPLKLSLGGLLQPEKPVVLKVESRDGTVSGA
# Procedure, shortened: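 Human CYP3A4 dealkylates Luciferin-PPXE to luciferin, which luciferase detection converts to light. Substrate was at its KM (25uM), buffer 200mM KPO4, reaction 60 min at RT.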
# [9] = target: Alpha-galactosidase (Coffea arabica) (UniProt Q42656); assay: Counterscreen for Glucocerebrosidase Inhibitors: qHTS Assay for Coffee Bean alpha-Galactosidase at pH 4.5 (AID 957; active = well fitted curve in the direction sought with a large enough effect; an effect the other way counts as inactive or inconclusive)
# Chain of Alpha-galactosidase (Coffea arabica) (Q42656 whole entry, looked up): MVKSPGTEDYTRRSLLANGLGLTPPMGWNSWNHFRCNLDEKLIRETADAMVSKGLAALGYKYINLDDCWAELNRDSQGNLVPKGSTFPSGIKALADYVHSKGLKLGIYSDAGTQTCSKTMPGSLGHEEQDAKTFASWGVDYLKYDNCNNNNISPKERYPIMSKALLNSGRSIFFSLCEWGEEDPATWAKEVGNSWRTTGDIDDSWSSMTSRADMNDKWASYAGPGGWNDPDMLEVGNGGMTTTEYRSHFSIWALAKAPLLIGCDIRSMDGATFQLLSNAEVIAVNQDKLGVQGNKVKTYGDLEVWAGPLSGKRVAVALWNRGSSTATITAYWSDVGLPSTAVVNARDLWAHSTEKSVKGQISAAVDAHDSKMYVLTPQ
# Procedure, shortened: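 Enzyme is added first (2 nM final), then compounds titrated from 0.7 nM to 77 uM, then 80 uM 4-methylumbelliferyl alpha-D-galactopyranoside; after 20 min at room temperature a pH 10 NaOH/glycine stop precedes fluorescence reading at 365/440 nm.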
# [10] = target: Alpha-galactosidase (Coffea arabica) (UniProt Q42656); assay: Counterscreen for Glucocerebrosidase Inhibitors: qHTS Assay for Coffee Bean alpha-Galactosidase at pH 5.9 (AID 998; active = well fitted curve in the direction sought with a large enough effect; an effect the other way counts as inactive or inconclusive)
# Procedure, shortened: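 In 50 mM citric acid pH 5.9 with 0.005% Tween-20, coffee bean enzyme hydrolyses 80 uM 4-MU alpha-D-galactopyranoside over 20 min at RT. Activity is normalized to controls; AC50 comes from Hill-modelled concentration-response data.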
# [11] = Cell Viability - BJ (AID 421); conditions: BJ fibroblast viability, qHTS;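 also: potency is read from the fitted curve at half-maximal effect; cells exposed to compound for 40 hours at 37 °C before readout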
# Procedure, shortened: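 Normal human BJ foreskin fibroblasts, 1500/well in complete medium, treated 40 hr at 37 °C. Cellular ATP by CellTiter-Glo luminescence; normalized to DMSO and 100 uM tamoxifen, AC50 from Hill fit.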
# [12] = Cell Viability - Hek293 (AID 427;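 active = compounds whose dose-response curve shows a full or clear partial loss of cell viability, called from curve shape rather than a numeric limit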;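 also: potency is read from the fitted curve at half-maximal effect; cells exposed to compound for 40 hours at 37 °C before reading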); conditions: qHTS
# Procedure, shortened: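 HEK293 cells in complete medium were exposed to compound for 40 hr at 37 °C, then cellular ATP was read by CellTiter-Glo luminescence. Data were normalized to DMSO (basal) and 100 uM tamoxifen (100% inhibition), and AC50 came from Hill fits.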
# [13] = MultiTox-Fluor Cytotoxicity Assay - LYMP1-003 - Dead Cells (AID 961; active = well fitted curve in the direction sought with a large enough effect; an effect the other way counts as inactive or inconclusive; also: nearly all actives have a fitted effect of over 70% in size)
# Procedure, shortened: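 LYMP1-003 human lymphoblastoid cells (2500/well) exposed to compound 16 h at 37 C in complete medium; dead-cell protease read with bis-AAF-R110 fluorescence (Ex/Em 485/520) after 60 min at room temperature. Normalized to DMSO and 15 uM tetraoctylammonium bromide; AC50 from Hill fit.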
# [14] = target: Bile acid receptor (Homo sapiens) (UniProt Q96RI1); assay: qHTS assay for small molecule agonists of farnesoid X receptor signaling (AID 588527); conditions: HEK293T FXR-UAS-bla, beta-lactamase ratio, 16 h; activation: stronger effect = higher value
# Chain of Bile acid receptor (Homo sapiens) (Q96RI1 whole entry, looked up): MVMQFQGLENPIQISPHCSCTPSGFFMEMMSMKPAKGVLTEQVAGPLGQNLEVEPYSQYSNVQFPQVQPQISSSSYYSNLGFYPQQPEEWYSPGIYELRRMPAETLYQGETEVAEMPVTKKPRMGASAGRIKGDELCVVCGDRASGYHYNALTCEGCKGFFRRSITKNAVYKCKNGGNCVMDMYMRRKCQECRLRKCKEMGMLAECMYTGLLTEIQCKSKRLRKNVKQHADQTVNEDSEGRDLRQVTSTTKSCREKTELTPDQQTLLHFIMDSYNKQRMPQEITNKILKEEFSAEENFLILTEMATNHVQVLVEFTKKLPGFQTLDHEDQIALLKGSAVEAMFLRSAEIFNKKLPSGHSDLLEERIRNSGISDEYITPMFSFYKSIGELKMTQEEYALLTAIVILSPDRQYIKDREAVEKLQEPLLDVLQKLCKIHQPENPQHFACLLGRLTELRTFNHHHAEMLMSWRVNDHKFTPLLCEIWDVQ
# Procedure, shortened: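 FXR-UAS-bla HEK293T cells (10% dialyzed FBS) preincubated 5-7 h at 37 C, then compounds at up to 92 uM for 16 h at 37 C. CCF4 beta-lactamase read-out after 2 h RT. Normalized to chenodeoxycholic acid (100 uM) and DMSO; Hill fit gave EC50 and efficacy.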
# [15] = qHTS assay for small molecule agonists of the antioxidant response element (ARE) signaling pathway (AID 651741; active = well fitted activation curve with a large enough effect in the signal ratio; the % refers to the signal ratio; also: potency is read from the fitted curve at half-maximal effect)
# Procedure, shortened: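 Reporter: beta-lactamase under ARE, stably in HepG2. Exposure: 16 h, 37 C, compounds delivered in DMSO by pin tool after 5 h cell preincubation. Readout: FRET substrate fluorescence after 2 h at RT.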
# [16] = qHTS assay for small molecule agonists of the antioxidant response element (ARE) signaling pathway measured by Nrf2-dependant transcriptional activity - cell viability counter screen (AID 720653; active = well fitted curve in the direction sought with a large enough effect in the repeat runs; an effect the other way counts as inactive or inconclusive); conditions: ARE-bla HepG2 viability, CellTiter-Glo ATP luminescence, 16 h; max response: stronger effect = lower value
# Procedure, shortened: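 ARE-bla HepG2 cells (2,000/well) rested 5 hrs at 37C/5% CO2, then exposed to compounds in DMSO for 16 hrs. Viability was read in the same wells as intracellular ATP by luminescence, 30 min at room temperature after reagent addition.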
# [17] = Primary qHTS to identify inhibitors of SARS-CoV-2 cell entry (AID 1645846); conditions: activity change, negative = inhibition: at 57.1 µM (top of the series) unless noted; also: nearly all actives have a fitted effect of over 45% in size; also: potency is read from the fitted curve at half-maximal effect
# Procedure, shortened: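 Luminescence readout (Bright-Glo luciferase) 48 h after pseudoparticle addition. HEK293-ACE2 cells, 1500/well; compound pre-incubation 1 h; Normalized to spike PP and bald PP.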
structure (smiles),measurement,setting,value
CN1[C@@H](CC(=O)c2ccccc2)CCC[C@H]1C[C@H](O)c1ccccc1,Potency,[1],inactive
same,Potency,[2],inactive
same,outcome,[3],inactive
same,Potency,[4],inactive
same,Potency,[5],inactive
same,Potency,[6],inactive
same,Potency,[7],inactive
Cc1ccccc1CNc1ncnc2c1ncn2C1OC(CO)C(O)C1O (stereo unspecified),Potency,[1],inactive
same,Potency,[4],inactive
same,Potency,[5],inactive
same,Potency,[6],inactive
same,Potency,[7],inactive
N#C/C(=C\c1ccc(O)c(O)c1)C(=O)NCCCNC(=O)/C(C#N)=C/c1ccc(O)c(O)c1,Potency,[8],inactive
same,outcome,[9],inactive
same,outcome,[10],inactive
same,Potency,[1],inactive
same,Potency,[2],316 nM (active) and 2.12 µM (active)
same,Potency,[4],inactive
same,Potency,[5],inactive
same,Potency,[6],inactive
same,Potency,[7],inactive
c1ccc(Nc2ccc3ccccc3c2)cc1,Potency,[11],> 92 µM (inactive)
same,Potency,[12],> 92 µM (inactive)
same,Potency,[8],inactive
same,Potency,[13],inactive
same,activation,[14],5.18% (inactive) and -0.414% (inactive)
same,Potency,[15],42.2 µM (active) and 54.5 µM (active)
same,max response,[16],-8.38% (inactive) and -2.45% (inactive)
same,Potency,[4],inactive
same,Potency,[5],inactive
same,Potency,[6],inactive
same,Potency,[7],inactive
O=c1c(O)c(-c2ccc(O)cc2O)oc2cc(O)cc(O)c12,outcome,[9],inactive
same,outcome,[10],inactive
same,outcome,[3],inactive
same,activation,[14],-2.26% (inactive)
same,Potency,[4],inactive
same,Potency,[5],inactive
same,Potency,[6],inactive
same,Potency,[7],inactive
same,"activity change, negative = inhibition",[17],0.962%
COC(=O)[C@H]1[C@H]2C[C@H]3c4[nH]c5ccccc5c4CCN3C[C@H]2CC[C@@H]1O,Potency,[1],inactive
same,Potency,[4],inactive
same,Potency,[5],inactive
same,Potency,[6],inactive
same,Potency,[7],inactive
C=C(C)[C@@H]1CC=C(C=O)CC1,Potency,[4],inactive
same,Potency,[5],inactive
same,Potency,[6],inactive
same,Potency,[7],inactive
CC(C)(C)c1ccc(S(=O)(=O)/C=C/C#N)cc1,Potency,[1],11.2 µM (active)
same,Potency,[4],inactive
same,Potency,[5],inactive
same,Potency,[6],inactive
same,Potency,[7],inactive
C=CC1(C)CC(=O)C2(O)C(C)(O1)C(OC(C)=O)C(O)C1C(C)(C)CCC(O)C12C (stereo unspecified),Potency,[1],inactive
same,Potency,[4],inactive
same,Potency,[5],inactive
same,Potency,[6],inactive
same,Potency,[7],inactive
O=c1cc(O)cc(/C=C/c2ccc(O)c(O)c2)o1,Potency,[1],inactive
same,Potency,[4],inactive
same,Potency,[5],inactive
same,Potency,[6],inactive
same,Potency,[7],inactive
CCOC(=O)c1ccccc1N,Potency,[11],> 92 µM (inactive)
same,Potency,[12],> 92 µM (inactive)
same,Potency,[13],inactive
same,activation,[14],-0.579% (inactive)
same,Potency,[15],inactive
same,max response,[16],3.82% (inactive)
same,Potency,[4],inactive
same,Potency,[5],inactive
same,Potency,[6],inactive
same,Potency,[7],inactive
CCCCCCCCCC[Si](C)(C)CCC(=O)NC(Cc1ccc(C)cc1)c1ccccc1 (stereo unspecified),Potency,[1],inactive
same,outcome,[3],inactive
same,Potency,[4],inactive
same,Potency,[5],inactive
same,Potency,[6],inactive
same,Potency,[7],inactive
O=c1oc(Cl)c(Cl)c2ccccc12,outcome,[9],inactive
same,outcome,[10],inactive
same,Potency,[2],25.1 µM (active) and inactive
same,outcome,[3],inactive
same,Potency,[4],inactive
same,Potency,[5],inactive
same,Potency,[6],inactive
same,Potency,[7],inactive
CC1(C)CCC(NC(=O)[C@@H](N)CCC(=O)O)CC1,Potency,[1],inactive
same,Potency,[4],inactive
same,Potency,[5],inactive
same,Potency,[6],inactive
same,Potency,[7],inactive
Nc1nc2ccc(Cl)cc2c2nc(-c3ccco3)nn12,Potency,[8],inactive
same,outcome,[9],inactive
same,outcome,[10],inactive
same,Potency,[1],inactive
same,Potency,[2],50.1 µM (active) and inactive
same,outcome,[3],inactive
same,Potency,[4],inactive
same,Potency,[5],inactive
same,Potency,[6],inactive
same,Potency,[7],inactive
CCCCCCCCCCCCCCCC(=O)OC(CC(=O)O)C[N+](C)(C)C (stereo unspecified),Potency,[1],inactive
same,Potency,[4],inactive
same,Potency,[5],inactive
same,Potency,[6],inactive
same,Potency,[7],inactive
Nc1nc2[nH]c(=O)cnc2c(=O)[nH]1,outcome,[9],inactive
same,outcome,[10],inactive
same,Potency,[1],inactive
same,outcome,[3],inactive
same,Potency,[4],inactive
same,Potency,[5],inactive
same,Potency,[6],inactive
same,Potency,[7],inactive
Cn1cnc(-c2cc3nccc(Oc4ccc(NC(=S)NC(=O)Cc5ccccc5)cc4F)c3s2)c1,Potency,[4],inactive
same,Potency,[5],inactive
same,Potency,[6],inactive
same,Potency,[7],inactive
same,Potency,[17],8.91 µM (active)
NC1CONC1=O (stereo unspecified),Potency,[1],inactive
same,Potency,[4],inactive
same,Potency,[5],inactive
same,Potency,[6],inactive
same,Potency,[7],inactive
O=[N+]([O-])c1ccc(Nc2ccccc2-c2ccccc2)c2nonc12,Potency,[4],inactive
same,Potency,[5],inactive
same,Potency,[6],inactive
same,Potency,[7],inactive
same,Potency,[17],7.94 µM (active)
O=C(O)/C=C/C(O)c1ccc(Cl)cc1 (stereo unspecified),Potency,[1],inactive
same,outcome,[3],inactive
same,Potency,[4],inactive
same,Potency,[5],inactive
same,Potency,[6],inactive
same,Potency,[7],inactive
Cn1c(=O)c2c(nc(/C=C/c3cccc(Cl)c3)n2C)n(C)c1=O,Potency,[1],inactive
same,outcome,[3],inactive
same,Potency,[4],inactive
same,Potency,[5],inactive
same,Potency,[6],inactive
same,Potency,[7],inactive
C=CCN1CCc2cc(O)c(O)cc2C(c2ccccc2)C1 (stereo unspecified),Potency,[1],inactive
same,outcome,[3],inactive
same,Potency,[4],inactive
same,Potency,[5],inactive
same,Potency,[6],inactive
same,Potency,[7],inactive
N[C@@H](CCCC(=O)O)C(=O)O,Potency,[1],inactive
same,outcome,[3],inactive
same,Potency,[4],inactive
same,Potency,[5],inactive
same,Potency,[6],inactive
same,Potency,[7],inactive
